Test results as given in PubChem BioAssay (NCATS).
Where “and” joins values, the source holds several entries; their conditions need not be identical. Equal values may be shown once. Results filed as inconclusive are left out. Calls of active or inactive are those of the source. Unless noted, the call rests on the fitted dose curve; in most records, active means well fitted curve in the direction sought with a large enough effect; inconclusive means small, poorly fitted or top-dose-only effect, or another doubt; inactive means no such curve, though single readings can be large; an effect the other way counts as inactive or inconclusive.

Tests used:
[1] = molecular target: Alpha-galactosidase A (Homo sapiens) (UniProt P06280); assay: Counterscreen for Glucocerebrosidase Inhibitors: qHTS Assay for Human alpha-Galactosidase at pH 4.5 (AID 992); further: 0% is about no effect
Chain of Alpha-galactosidase A (Homo sapiens) (P06280 whole entry, looked up): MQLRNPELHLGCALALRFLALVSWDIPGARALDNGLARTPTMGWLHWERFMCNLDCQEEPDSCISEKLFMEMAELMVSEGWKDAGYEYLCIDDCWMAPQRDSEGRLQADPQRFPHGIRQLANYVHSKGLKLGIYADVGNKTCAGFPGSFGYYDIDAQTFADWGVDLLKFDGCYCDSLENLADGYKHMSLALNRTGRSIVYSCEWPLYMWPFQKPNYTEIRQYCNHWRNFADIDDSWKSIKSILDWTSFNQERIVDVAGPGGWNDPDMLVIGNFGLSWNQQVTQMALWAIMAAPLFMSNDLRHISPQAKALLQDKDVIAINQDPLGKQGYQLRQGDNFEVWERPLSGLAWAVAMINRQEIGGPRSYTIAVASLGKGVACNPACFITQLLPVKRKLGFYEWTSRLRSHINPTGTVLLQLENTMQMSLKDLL
How it was run: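 Enzyme at 2 nM final was combined with compound (0.7 nM to 77 uM) and 80 uM 4-methylumbelliferyl alpha-D-galactopyranoside in 50 mM citric acid, 0.005% Tween-20, pH 4.5. After 20 min at room temperature, fluorescence was read (Ex 365/Em 440 nm); AC50 came from Hill fits.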

[2] = molecular target: alpha-glucosidase (Oryza sativa, rice) (UniProt Q653V4); assay: Counterscreen for Glucocerebrosidase Inhibitors: qHTS Assay for Rice alpha-Glucosidase at pH 5.0 (AID 997);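 further: 0% = full activity with enzyme and -100% = basal without enzyme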
How it was run: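 Rice alpha-glucosidase (4 nM final) with 400 uM 4-methylumbelliferyl-alpha-D-glucopyranoside in citrate buffer pH 5.0, 20 min at room temperature, stopped at pH 10; fluorescence 365/440 nm, compounds 0.7 nM–77 uM, AC50 from Hill fits.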

[3] = qHTS Assay for Lipid Storage Modulators (AID 1519; calls by dose curve); conditions: Drosophila S3 cells, BODIPY lipid droplet/cell ratio, laser cytometry, cells loaded with oleic acid
How it was run: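 Cells seeded at 5,000 per well were treated with compounds over a concentration series and loaded with oleic acid (400 uM, as added). Lipid droplet fluorescence (488 nm excitation, 500-530 nm channel) was read by laser-scanning cytometry and normalized to 20 uM Triacsin C.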

[4] = Cell Viability - LYMP2-026 (AID 989); further: on the % scale 0 is the no-effect control and ±100 the full control effect; nearly all actives have a fitted effect of over 50% in size
How it was run: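 Human lymphoblastoid LYMP2-026 cells, 2500/well, exposed to compound 24 h at 37 C in complete medium. Viability as intracellular ATP by CellTiter-Glo luminescence; AC50 from Hill fits of qHTS concentration-response.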

[5] = Cell Viability - LYMP1-002 - Assay at 24 hr (AID 993); further: on the % scale 0 is the no-effect control and ±100 the full control effect
How it was run: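 Human lymphoblastoid LYMP1-002 cells (2500/well) treated 24 h at 37 °C; viability as intracellular ATP by CellTiter-Glo luminescence. Tetraoctylammonium bromide as positive control; AC50 from Hill-equation fits of qHTS concentration-response.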

[6] = Cell Viability - LYMP1-002 - Assay at 40 hr (AID 994);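 further: 0% = DMSO only and full inhibition = 92 µM tetraoctylammonium bromide; nearly all actives have a fitted effect of over 60% in size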
How it was run: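 LYMP1-002 human lymphoblastoid cells (2500/well, complete medium) were treated with compounds for 40 hr at 37 C. Intracellular ATP was measured by CellTiter-Glo luminescence, and AC50 values came from Hill-equation fits of concentration-response data; tetraoctylammonium bromide was the positive control.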

[7] = qHTS Assay for Identification of Small Molecule Inducers of Hypoxia Response (AID 2120; active means well fitted curve in the direction sought with a large enough effect in the signal ratio, with a control signal flat, not every such curve was filed as active; the % refers to the signal ratio; further: 0% is about no effect)
How it was run: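 HRE-bla ME-180 cells in Opti-MEM with 0.5% dialyzed FBS, pre-plated 4-5 h, then compound titration for 17 h at 37 degrees Celsius. CCF4 loaded 2.5 h at room temperature; 460/530 nm ratio gave %Activity and AC50 for induction.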

[8] = molecular target: DNA repair nuclease/redox regulator APEX1 (Homo sapiens) (UniProt P27695); assay: qHTS Validation Assay for Inhibitors of the Human Apurinic/apyrimidinic Endonuclease 1 (APE1) (AID 1705;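 further: TAMRA fluorescence gain over two minutes as APE1 cuts a quenched THF abasic duplex; on the % scale 0 is the no-effect control and ±100 the full control effect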)
Chain of DNA repair nuclease/redox regulator APEX1 (Homo sapiens) (P27695 whole entry, looked up): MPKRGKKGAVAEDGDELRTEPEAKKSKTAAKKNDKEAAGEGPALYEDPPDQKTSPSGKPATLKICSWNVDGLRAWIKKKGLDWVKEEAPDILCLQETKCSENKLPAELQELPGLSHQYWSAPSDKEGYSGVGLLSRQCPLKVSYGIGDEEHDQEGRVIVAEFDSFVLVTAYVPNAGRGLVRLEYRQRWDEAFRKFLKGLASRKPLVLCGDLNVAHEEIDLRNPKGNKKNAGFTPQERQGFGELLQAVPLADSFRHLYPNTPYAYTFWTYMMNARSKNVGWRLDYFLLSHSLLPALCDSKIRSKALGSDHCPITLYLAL
How it was run: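 Read-out: TAMRA fluorescence (525 nm ex, 598 nm em) from cleavage of a quenched THF abasic-site duplex, 50 nM final; activity taken as intensity change between third and first of three reads 60 s apart.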

[9] = Counterscreen for APE1 Inhibitors: Fluorescent Dye Displacement Validation Assay (AID 1707);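 further: plate controls were ThO with dsDNA and no compound for no effect and ThO without dsDNA for full effect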
How it was run: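 Thiazole Orange displacement from dsDNA: 250 nM ThO with 50 nM TAMRA-labelled abasic-site (tetrahydrofuran) duplex in 50 mM Tris-HCl pH7.5, 50mM NaCl, 2 mM MgCl2, 0.01% Tween-20. Loss of endpoint fluorescence (ex 480 nm, em 540 nm) flags DNA binders.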

[10] = molecular target: Endonuclease 4 (Escherichia coli (strain K12)) (UniProt P0A6C1); assay: Counterscreen for APE1 Inhibitors: qHTS Validation Assay for Inhibitors of Endonuclease IV (AID 1708); further: on the % scale 0 is the no-effect control and ±100 the full control effect
How it was run: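 Concentration-response counterscreen run identically to the APE1 assay: 15 min room-temperature preincubation of 2 nM enzyme with compound, reaction started with 50 nM quenched abasic DNA, progress taken from kinetic fluorescence.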

[11] = qHTS for differential inhibitors of proliferation of Plasmodium falciparum line 7G8 (AID 1815);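 further: parasite growth measured after three days of incubation; plate controls were vehicle wells for no effect and reference inhibitor wells for full effect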
[12] = qHTS for differential inhibitors of proliferation of Plasmodium falciparum line GB4 (AID 1816);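 further: parasite growth measured after 72 h incubation; 0% = vehicle DMSO and -100% = reference inhibitor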
[13] = qHTS for differential inhibitors of proliferation of Plasmodium falciparum line 3D7 (AID 1876);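 further: parasite growth measured after three days of culture; 0% = vehicle wells and -100% = reference inhibitor wells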
[14] = qHTS for differential inhibitors of proliferation of Plasmodium falciparum line D10 (AID 1877);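 further: parasites grown with compound for 72 h before DNA staining; plate controls were vehicle wells for no effect and reference inhibitor wells for full effect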
[15] = qHTS for differential inhibitors of proliferation of Plasmodium falciparum line Dd2 (AID 1882);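 further: plate controls were DMSO vehicle for no effect and 0.29 µM artemisinin for full effect; nearly all actives have a fitted effect of over 65% in size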
How it was run: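 Dd2-infected erythrocytes (0.3% parasitemia, 2.5% hematocrit final) incubated with compound 72 h at 37 C, 5% CO2; lysed with saponin/Triton buffer containing SYBR Green I, incubated overnight in the dark, then read by fluorescence (485/535 nm). Normalized to 0.29 uM artemisinin and DMSO.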

[16] = qHTS for differential inhibitors of proliferation of Plasmodium falciparum line W2 (AID 1883);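 further: parasites grown with compound for 72 h before lysis and staining; 0% = vehicle wells and -100% = control inhibitor wells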
[17] = qHTS for differential inhibitors of proliferation of Plasmodium falciparum line HB3 (AID 1886);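 further: parasites grown with compound for 72 h before SYBR Green readout; plate controls were vehicle for no effect and reference inhibitor for full effect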
[18] = molecular target: Ferritin light chain (Equus caballus) (UniProt P02791); assay: qHTS Validation Assay for Identification of Novel General Anesthetics (AID 2323); further: on the % scale 0 is the no-effect control and ±100 the full control effect
Chain of Ferritin light chain (Equus caballus) (P02791 2-175 limits assumed): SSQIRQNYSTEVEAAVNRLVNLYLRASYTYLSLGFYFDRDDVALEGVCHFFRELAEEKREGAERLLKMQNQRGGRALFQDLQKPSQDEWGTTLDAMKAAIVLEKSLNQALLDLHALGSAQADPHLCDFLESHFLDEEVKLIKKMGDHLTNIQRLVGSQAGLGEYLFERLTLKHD
How it was run: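 10 uM horse-spleen apoferritin + 1-AMA (50% saturated, PBS); cpd pin-transferred, 10 min RT. Ex 380/Em 535 nm endpoint. Activity normalized between free 1-AMA and 1-AMA/apoferritin; 4-parameter Hill fit of concentration-response.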

[19] = molecular target: ATP-dependent DNA helicase Q1 (Homo sapiens) (UniProt P46063); assay: qHTS Validation Assay for Inhibitors of RecQ-Like Dna Helicase 1 (RECQ1) (AID 2353);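 further: plate controls were DMSO vehicle for no effect and enzyme-free control for full effect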
Chain of ATP-dependent DNA helicase Q1 (Homo sapiens) (P46063 whole entry, looked up): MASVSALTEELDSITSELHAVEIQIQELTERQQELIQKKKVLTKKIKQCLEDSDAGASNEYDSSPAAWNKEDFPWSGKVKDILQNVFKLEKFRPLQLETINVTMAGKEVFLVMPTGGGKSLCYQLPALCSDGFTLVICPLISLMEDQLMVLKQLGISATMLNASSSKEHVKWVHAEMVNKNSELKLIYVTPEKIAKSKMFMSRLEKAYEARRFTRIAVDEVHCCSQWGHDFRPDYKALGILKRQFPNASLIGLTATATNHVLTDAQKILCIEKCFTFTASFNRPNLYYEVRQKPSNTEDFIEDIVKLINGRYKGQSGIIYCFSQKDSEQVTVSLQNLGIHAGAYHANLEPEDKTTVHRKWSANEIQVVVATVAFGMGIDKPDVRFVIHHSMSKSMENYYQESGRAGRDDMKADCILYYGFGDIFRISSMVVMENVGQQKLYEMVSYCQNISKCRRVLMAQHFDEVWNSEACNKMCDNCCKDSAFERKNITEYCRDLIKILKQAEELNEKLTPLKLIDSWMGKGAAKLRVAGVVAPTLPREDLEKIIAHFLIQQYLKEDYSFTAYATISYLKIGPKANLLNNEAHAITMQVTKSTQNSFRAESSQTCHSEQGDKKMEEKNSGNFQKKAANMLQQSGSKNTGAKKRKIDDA
How it was run: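 50 nM RECQ1T1 preincubated 15 min with compound in Tris pH 8.0 buffer with MgCl2, DTT, Tween-20 and 2.5 ug/ml poly(dI-dC); started with 200 nM TAMRA/BHQ-2 forked duplex and 2 mM ATP. Unwinding read as fluorescence (525/598 nm), two reads 2 h apart.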

[20] = molecular target: RecQ-like DNA helicase BLM (Homo sapiens) (UniProt P54132); assay: qHTS Validation Assay for Inhibitors of Bloom's syndrome helicase (BLM) (AID 2364);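 further: plate controls were DMSO vehicle for no effect and enzyme-free control for full effect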
Chain of RecQ-like DNA helicase BLM (Homo sapiens) (P54132 whole entry, looked up): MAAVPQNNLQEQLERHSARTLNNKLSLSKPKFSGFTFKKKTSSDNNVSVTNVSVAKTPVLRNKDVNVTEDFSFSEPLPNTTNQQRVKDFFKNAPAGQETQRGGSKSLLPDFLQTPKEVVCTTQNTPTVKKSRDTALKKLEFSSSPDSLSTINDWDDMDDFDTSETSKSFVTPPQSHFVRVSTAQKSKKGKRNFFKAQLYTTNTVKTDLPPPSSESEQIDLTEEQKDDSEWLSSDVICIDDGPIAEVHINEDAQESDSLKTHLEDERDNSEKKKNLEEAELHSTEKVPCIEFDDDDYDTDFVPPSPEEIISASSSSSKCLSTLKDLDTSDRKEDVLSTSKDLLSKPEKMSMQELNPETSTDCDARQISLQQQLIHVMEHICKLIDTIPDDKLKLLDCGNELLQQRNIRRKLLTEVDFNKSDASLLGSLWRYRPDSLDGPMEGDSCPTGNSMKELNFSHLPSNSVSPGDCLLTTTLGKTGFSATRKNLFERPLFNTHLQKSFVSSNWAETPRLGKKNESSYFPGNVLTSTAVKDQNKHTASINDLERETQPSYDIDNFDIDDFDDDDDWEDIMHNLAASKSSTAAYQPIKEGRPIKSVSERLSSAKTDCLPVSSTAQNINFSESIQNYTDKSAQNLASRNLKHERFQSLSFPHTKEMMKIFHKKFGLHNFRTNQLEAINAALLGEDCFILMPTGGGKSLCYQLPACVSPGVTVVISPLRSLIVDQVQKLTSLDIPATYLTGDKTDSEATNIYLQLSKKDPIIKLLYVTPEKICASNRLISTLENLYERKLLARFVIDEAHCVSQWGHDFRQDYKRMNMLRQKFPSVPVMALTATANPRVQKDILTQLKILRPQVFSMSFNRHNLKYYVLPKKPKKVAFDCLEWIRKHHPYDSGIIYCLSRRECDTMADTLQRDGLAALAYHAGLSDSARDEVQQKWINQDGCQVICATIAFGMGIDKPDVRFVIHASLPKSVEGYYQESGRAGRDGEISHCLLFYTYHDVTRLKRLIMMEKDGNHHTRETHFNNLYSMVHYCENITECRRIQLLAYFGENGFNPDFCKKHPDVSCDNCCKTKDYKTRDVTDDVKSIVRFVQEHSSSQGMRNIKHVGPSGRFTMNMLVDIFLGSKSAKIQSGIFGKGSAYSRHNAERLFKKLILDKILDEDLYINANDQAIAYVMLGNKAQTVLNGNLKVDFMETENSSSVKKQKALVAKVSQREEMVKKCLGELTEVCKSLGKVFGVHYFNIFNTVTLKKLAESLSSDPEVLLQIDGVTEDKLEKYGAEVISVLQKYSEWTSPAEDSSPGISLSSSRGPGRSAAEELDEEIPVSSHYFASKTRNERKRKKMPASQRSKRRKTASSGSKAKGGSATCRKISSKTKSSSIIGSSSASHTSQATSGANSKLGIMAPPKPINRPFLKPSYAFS
How it was run: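 BLM 50 nM in 25 mM Tris-HCl pH 8.0, 5 mM NaCl, 2 mM MgCl2, 1 mM DTT, 0.01% Tween-20, 2.5 ug/ml poly(dI-dC); 15 min cpd preinc, RT. Start: 200 nM forked DNA + 2 mM ATP (final). TAMRA read, 2 reads 2 h apart.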

[21] = measured here: cell count channel max response
[22] = measured here: lipid channel max response

COc1ccc2c(c1OC)C(=O)OC2[C@H]1c2c(cc3c(c2OC)OCO3)CCN1C (stereo partly drawn)
outcome [1]: inactive
outcome [2]: inactive
activity change, negative = inhibition ([3]; at 25.7 µM (top of the series)): 0.244% (inactive)
max response [3, 21]: -11.8%
max response [3, 22]: -9.72%

Cc1cc(O)c2c(c1)C(=O)c1cccc(O)c1C2=O
outcome [4]: inactive
outcome [5]: inactive
outcome [6]: inactive
activity change, negative = inhibition ([3]; at 57.5 µM (top of the series)): 5.96% (inactive) and -4.1% (inactive)
max response [3, 21]: 3.86% and 2.84%
max response [3, 22]: 13.4% and 1.16%
outcome [7]: inactive

CC(Cc1ccc(O)c(O)c1)(NN)C(=O)O (stereo not drawn)
activity change, negative = inhibition ([3]; at 57.5 µM (top of the series)): 4.17% (inactive)
max response [3, 21]: 0.886%
max response [3, 22]: 8.76%

C[C@@]12C(=O)OC(=O)[C@@]1(C)C1CCC2O1
activity change, negative = inhibition ([3]; at 57.5 µM (top of the series)): -13.3% (inactive)
max response [3, 21]: -9.65%
max response [3, 22]: -21.9%

CN(C)CC[C@H](c1ccc(Cl)cc1)c1ccccn1
outcome [2]: inactive
activity change, negative = inhibition ([3]; at 25.7 µM (top of the series)): -0.988% (inactive)
max response [3, 21]: 4.39%
max response [3, 22]: 4.57%

COc1cc2c(cc1O)CCC1C2CC[C@@]2(C)C1CC[C@@H]2O (stereo partly drawn)
activity change, negative = inhibition ([3]; at 57.5 µM (top of the series)): -1.86% (inactive)
max response [3, 21]: 18.4%
max response [3, 22]: 18.6%

COc1ccc([C@@H]2CNC(=O)C2)cc1OC1CCCC1
activity change, negative = inhibition ([3]; at 25.7 µM (top of the series)): -2.44% (inactive)
max response [3, 21]: -4.18%
max response [3, 22]: -7.27%

N=c1ccn2c(n1)O[C@H]1[C@@H](O)[C@@H](CO)O[C@H]12
outcome [8]: inactive
outcome [9]: inactive
outcome [10]: inactive
outcome [11]: inactive
outcome [12]: inactive
outcome [13]: inactive
outcome [14]: inactive
outcome [15]: inactive
outcome [16]: inactive
outcome [17]: inactive
outcome [18]: inactive
outcome [19]: inactive
outcome [20]: inactive

Cc1ccc(O)c(C(CCN(C(C)C)C(C)C)c2ccccc2)c1 (stereo not drawn)
activity change, negative = inhibition ([3]; at 57.5 µM (top of the series)): 7.57% (inactive)
max response [3, 21]: 3.1%
max response [3, 22]: 8.45%

CN(N=O)C(=O)N[C@H]1C(O)OC(CO)[C@@H](O)[C@H]1O (stereo partly drawn)
activity change, negative = inhibition ([3]; at 57.5 µM (top of the series)): -2.09% (inactive)
max response [3, 21]: 10.4%
max response [3, 22]: 8.35%

c1coc(CNc2ncnc3nc[nH]c23)c1
activity change, negative = inhibition ([3]; at 25.7 µM (top of the series)): 1.26% (inactive)
activity change, negative = inhibition ([3]; at 57.5 µM (top of the series)): 6.17% (inactive)
max response [3, 21]: -19.4% and 15.6%
max response [3, 22]: -19.1% and 25.8%

Nc1nc2c(c(=O)[nH]1)N(C=O)[C@H](CNc1ccc(C(=O)N[C@@H](CCC(=O)O)C(=O)O)cc1)CN2
activity change, negative = inhibition ([3]; at 25.7 µM (top of the series)): -2.58% (inactive)
max response [3, 21]: -9.43%
max response [3, 22]: -11.6%

OCC(O)C(O)C(O)CO (stereo not drawn)
activity change, negative = inhibition ([3]; at 57.5 µM (top of the series)): -0.297% (inactive) and 2.14% (inactive)
max response [3, 21]: 13.1% and 19.4%
max response [3, 22]: 16.9% and 22.3%

O=c1c(O)c(-c2ccc(O)c(O)c2)oc2cc(O)ccc12
activity change, negative = inhibition ([3]; at 57.5 µM (top of the series)): 4.11% (inactive)
max response [3, 21]: -27.3%
max response [3, 22]: -24.1%

Oc1cc2c(cc1O)C1c3ccc(O)c(O)c3OCC1(O)C2 (stereo not drawn)
activity change, negative = inhibition ([3]; at 57.5 µM (top of the series)): 6.13% (inactive)
max response [3, 21]: -4.57%
max response [3, 22]: 5.65%
